The campaign covered roughly 360,000 compounds. About 3,900 (1.1%) were called active. This excerpt belongs to a sample that is enriched for actives. Values without a mark were called inactive.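 The calls were made as follows: active = mean replicate inhibition score of at least 50 and every replicate individually at or above 50; inconclusive = only one of the two criteria met; inactive = mean below 50 and not all replicates reaching 50.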
experiment: inhibitors of HIV-1 Env-driven cell-cell fusion, primary screen, HeLa-JRFL effector, CEM21 target cells, luciferase (AID 651610); settings: hits give high values; at 16.7 µM unless noted;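 also: 0% = plate neutral controls and 100% = maraviroc near 300 nM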

| Structure (SMILES) | inhibition |
| --- | --- |
| CO[C@@H]1CN(C)C(=O)c2ccc(NC(=O)c3ccc(F)cc3)cc2OC[C@H](C)N(C)C[C@H]1C | 9.99% |
| Cc1ccccc1S(=O)(=O)N[C@H]1CC[C@@H](CCn2cc(Cc3ccccc3)nn2)O[C@H]1CO | 0.428% |
| CC(C)CN(CC(C)C)CC(O)CN(c1ccccc1)S(=O)(=O)c1ccccc1[N+](=O)[O-] (stereo not given) | 65.4% [at 12.3 µM] (active) |
| Cc1noc(C)c1NC(=O)N(C)C[C@@H]1OCCCC[C@@H](C)Oc2ccc(NC(=O)C3CCCCC3)cc2C(=O)N([C@H](C)CO)C[C@@H]1C | -14% |
| O=C(COC(=O)c1ccc(Cl)nc1)NCc1cccs1 | 13.8% [at 12.3 µM] |
| Cc1ccc(C(=O)NC23CC4CC(CC(C4)C2)C3)c(Cl)c1 | -0.699% [at 12.3 µM] |
| O=C(CNS(=O)(=O)c1cccc(C(F)(F)F)c1)Nc1ccccc1F | -11.7% [at 12.3 µM] |
| CCOC(=O)C(Cc1ccc(N)cc1)N1C(=O)c2ccccc2C1=O (stereo not given) | 6.82% [at 12.3 µM] |
| CCc1ccccc1NC(=O)CN(c1ccc(OC)cc1OC)S(=O)(=O)c1ccccc1[N+](=O)[O-] | 55.2% [at 12.3 µM] (active) |
| C[C@@H]1CN([C@@H](C)CO)S(=O)(=O)c2ccc(C#CC3(O)CCCC3)cc2O[C@H]1CN(C)C(=O)c1ccncc1 | -22.7% |
| C[C@@H]1CCCCO[C@H](CN(C)C(=O)Nc2ccc(C(F)(F)F)cc2)[C@@H](C)CN([C@@H](C)CO)C(=O)c2cc(NS(=O)(=O)c3cccs3)ccc2O1 | 3.25% |
| COc1ccc(S(=O)(=O)Nc2ccc3c(c2)C(=O)N([C@H](C)CO)C[C@@H](C)[C@H](CN(C)C(=O)Nc2ccc4c(c2)OCO4)O3)cc1 | 12% |
| COc1ccc(C(=O)Nc2nc(-c3ccc(S(=O)(=O)N4CCOCC4)cc3)cs2)cc1 | 93.5% [at 12.3 µM] (active) |
| CC(=O)Nc1ccc(S(=O)(=O)Nc2ccc(N3CCCCC3)cc2)cc1 | 68.2% [at 12.3 µM] (active) |
| CCCCCCCCN1C(=O)[C@@H](CC(=O)NCc2ccc(C)o2)C[C@@]2(C(=O)OC)C1=C[C@H](C(C)(C)C)O[C@@H]2C | 38% [at 12.3 µM] |
| COc1ccccc1CNC(=O)C[C@H]1C[C@H]2c3cc(NS(=O)(=O)c4ccc(F)cc4)ccc3O[C@H]2[C@@H](CO)O1 | -11.5% |
| CCCNC(=O)N(C)C[C@H]1Oc2ncc(-c3ccc(F)cc3)cc2C(=O)N([C@H](C)CO)C[C@H]1C | -0.986% |
| CCC(=O)N1C[C@H](C)[C@@H](OC)CN(C)C(=O)c2cc(NC(=O)c3cnccn3)ccc2OC[C@@H]1C | -0.896% |
| COc1ccc(C(CNC(=O)COc2ccc([N+](=O)[O-])cc2)N2CCCCC2)cc1 (stereo not given) | 1.73% [at 12.3 µM] |
| CC(NCc1ccccc1OC1CCCC1)c1ccccc1 (stereo not given) | 62.5% [at 12.3 µM] (active) |
| O=C(NCc1ccccc1)[C@H]1CCCN1C(=O)[C@@H]1CCCN1C(=O)c1ccc(Cl)cc1Cl | -35.2% [at 12.3 µM] |
| Cc1ccc(S(=O)(=O)N2CCC(C(=O)N3CCCCCCC3)CC2)cc1 | -2.71% [at 12.3 µM] |
| CC(C)OC(=O)c1sc2nc3c(cc2c1N)C(=O)CCC3 | -187% [at 12.3 µM] |

| Structure (SMILES) | inhibition |
| --- | --- |
| CCC(CC)COC(=O)C1=C(C)NC(=O)NC1c1ccc([N+](=O)[O-])cc1 (stereo not given) | 29.9% [at 12.3 µM] |
| CC(C)OCCCNc1nc2c(c(=O)n(Cc3ccccc3F)c(=O)n2C)n1C | 4.04% [at 12.3 µM] |
| O=C(c1ccccc1)N1CCC(CC2CC(c3ccc(Cl)cc3)=NO2)(C(=O)NCC2CCCCC2)CC1 (stereo not given) | -114% [at 12.3 µM] |
| CCc1ccc(-c2nc(SCC(=O)NC3CCCC3)n[nH]2)cc1 | 56.7% [at 12.3 µM] (active) |
| CCN(C[C@H]1N[C@@](CC)(C(=O)OC)[C@H]2C(=O)N(Cc3ccccc3)C(=O)[C@@H]12)S(=O)(=O)c1ccc(C(F)(F)F)cc1 | 99.4% [at 12.3 µM] (active) |
| CCS(=O)(=O)N[C@@H]1CC[C@@H](CC(=O)NCC2CC2)O[C@H]1CO | -3.04% |
| CC(C)NC(=O)N(C)C[C@@H]1OCCCC[C@@H](C)Oc2ccc(NC(=O)NC3CCCCC3)cc2C(=O)N([C@@H](C)CO)C[C@@H]1C | -9.6% |
| C[C@H]1CN([C@@H](C)CO)C(=O)c2cc(-c3cccc(C(=O)N(C)C)c3)cnc2O[C@H]1CN(C)S(=O)(=O)c1ccccc1 | -10.1% |
| Cc1ccc(CC2(C)C(=O)Nc3ccc(OC(F)(F)F)cc32)cc1 (stereo not given) | 10.5% [at 12.3 µM] |
| CCCCn1c(SCC(=O)NCCc2ccc(OC)c(OC)c2)nc2c1c(=O)n(C)c(=O)n2C | 114% [at 12.3 µM] (active) |
| COc1ccccc1NC(=O)CSc1nnc(Cn2nnc(-c3ccccc3)n2)n1-c1ccccc1 | -41.2% [at 12.3 µM] |
| C[C@H](CO)N1C[C@H](C)[C@H](CN(C)C(=O)Nc2ccc(F)cc2)Oc2c(NC(=O)c3cnccn3)cccc2C1=O | 30.7% |
| COc1ccc(CNCCCNCc2ccc(OC)c(OC)c2)cc1OC | -12.6% [at 12.3 µM] |
| COc1ccc(-c2cn[nH]c2-c2ccc(OC)cc2)cc1 | 60.2% [at 12.3 µM] (active) |
| O=C(NCC[C@H]1CC[C@@H](NC(=O)C2CC2)[C@H](CO)O1)c1ccc(F)cc1 | 13.4% |
| Cc1nn(Cc2ccc(Cl)c(Cl)c2)c(C)c1NC(=O)c1cc(C2CC2)on1 | -1.78% [at 12.3 µM] |
| CC1(Cc2cccc(C#N)c2)C(=O)Nc2ccc(-c3cccc(C(F)(F)F)c3)cc21 (stereo not given) | 76.4% [at 12.3 µM] (active) |
| Cc1ccc2nc(-c3ccc(Br)cc3)cn2c1 | 34.5% [at 12.3 µM] |
| COc1ccc(CC(N)c2csc(NC(=O)Cc3ccccc3)n2)cc1 (stereo not given) | -13.2% [at 12.3 µM] |
| O=C(c1ccccc1)N1CCN(C(=O)c2cc3nc(-c4ccccc4)cc(C(F)(F)F)n3n2)CC1 | 13.3% [at 12.3 µM] |
| COc1ccc(Cl)cc1NC(=O)CN(C)C(=O)CNC(=O)C12CC3CC(CC(C3)C1)C2 | -38.6% [at 12.3 µM] |
| CCN(C[C@H]1N[C@@](CC)(C(=O)OC)[C@H]2C(=O)N(Cc3ccccc3)C(=O)[C@@H]12)S(=O)(=O)c1ccccc1 | 42% [at 12.3 µM] |
